Results as given in PubChem BioAssay AID620 (Sanford-Burnham Center for Chemical Genomics, 2007).
The whole screen tested about 87,000 compounds, of which about 360 (0.41%) were called active. For the sample, actives were picked, then their nearest neighbours and some compounds at random. Values without a mark were called inactive. No stated cut-off is given here; in the data, active means cytotoxicity above about 50%; inactive means the rest.

experiment: cytotoxicity in HT1080 fibrosarcoma cells, cell-based, fluorescence readout (AID 620); conditions: HT1080 viability, at 10 µM, hits give high values;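 further: cells exposed to compound overnight then 4 h with Alamar Blue; 0% = vehicle DMSO and 100% = killing control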

| SMILES | cytotoxicity |
| --- | --- |
| Cc1nc(CSc2nc3[nH]ncc3c(=O)n2-c2ccccc2)cs1 | -1.5% |
| CCOc1c(OC)cccc1C1CC(=O)Nc2cc3c(cc21)OCCO3 (centres undefined) | -3.8% |
| Fc1ccc2[nH]c3c(N4CCN(c5ccccc5)CC4)ncnc3c2c1 | -4.2% |
| COc1ccc(C2=NOC(C(=O)NCc3ccco3)C2)cc1OC (centres undefined) | 46.5% |
| CCOC(=O)Nc1sc(C(=O)N(CC)CC)c(C)c1C(=O)OCC | -6% |
| CCCc1cc(=O)[nH]c(SCC(=O)C(C)(C)C)n1 | -8.7% |
| Cc1c(C(=O)Nc2ccc(-n3cnnn3)cc2)oc2ccccc12 | 26.2% |
| Cn1c(=NC(=O)CCl)sc2ccccc21 | 98.2% (active) |
| CC(=O)c1ccc(NC(=O)CSc2nc3nc(C)cc(C)n3n2)cc1 | -1.8% |
| COc1ccccc1N1CCN(c2ncnc3c2oc2ccccc23)CC1 | -2.5% |
| COC(=O)[C@@H]1C[C@@H]2CC[C@@H](O)C[C@@H]2N1Cc1ccc(Cl)cc1 | 4.3% |
| CC(=O)N=c1sc2ccccc2n1C | -2.3% |
| O=C(O)Cc1ccc(C(=O)c2cccs2)s1 | 6.9% |
| O=C(CCNS(=O)(=O)c1ccccc1F)NCc1ccc2c(c1)OCO2 | -0.4% |
| COc1ccc(NC(=O)c2ccc(-n3nc(C)cc3C)cc2)cc1OC | -17.7% |
| CCOc1ccc(Br)cc1/C(C)=N\NC1=NCCN1 | 12.3% |
| Cc1cc(NC(=O)C2CC(=O)OC2c2ccccc2)no1 (centres undefined) | 10.6% |
| C=CCn1c(SCc2c(C)noc2C)nc2cc(C(=O)O)ccc2c1=O | 25.6% |
| CSc1nnc(-c2ccccc2)o1 | -3.8% |
| Cc1ccc(-n2c(-c3ccc(Br)cc3)c[n+]3c2CCc2ccc4cccnc4c2-3)cc1 | 63.8% (active) |
| CC(C)=CCC/C(C)=C/CCC(C)NCCN1CCNCC1 (centres undefined) | 6.9% |
| Cc1ccc2[nH]c3c(=O)n(CCCN4CCOCC4)cnc3c2c1 | -1.5% |

| SMILES | cytotoxicity |
| --- | --- |
| O=C(Nc1ccc(N2CCN(C(=O)c3ccccc3)CC2)c(Cl)c1)c1ccco1 | -4.5% |
| CN1CCC(N(C)C(=O)c2ccccc2Nc2ccc(SC(F)F)cc2)CC1 | 5.3% |
| COc1ccc(NC(=O)c2cc(-c3ccccc3OC)on2)cc1 | 38.4% |
| Cc1cc(NC(=O)CCCSc2nc(-c3ccco3)cc(C(F)(F)F)n2)no1 | 2.7% |
| CCCOc1ccc(Br)cc1/C=N/O | -13% |
| CC(C)(C)C(=O)/C(=C\c1ccc([N+](=O)[O-])cc1)n1cncn1 | 89% (active) |
| CCn1c(SCC(=O)c2cc(C)n(-c3ccc(C(=O)OC)cc3)c2C)nnc1-c1cccnc1 | 69.6% (active) |
| CNC(=S)NN(c1ccccc1)c1ccccc1 | 30.1% |
| CCOc1ccccc1NC(=O)Cn1nnc(C(=O)NCc2ccco2)c1N | 56.8% (active) |
| CCOc1ccc(NC(=O)CSc2nnc(-c3ccco3)n2C)cc1 | -3.7% |
| CCn1c(SCC(=O)O)nnc1C1CCCCC1 | 3.3% |
| Cc1ccc(C(C(=O)NCc2ccccc2)N(C(=O)c2csnn2)c2cccc3ccccc23)o1 (centres undefined) | -5.1% |
| CC1=CC(C)(C)N(C(=O)C(C)N2C(=O)c3ccccc3C2=O)c2ccc(C)cc21 (centres undefined) | 5.3% |
| COC(=O)c1ccc(NC(=O)CSc2nncn2C)cc1 | 3.9% |
| CCOCCCNC(=O)c1ccc(OC)cc1 | -2.5% |
| Cc1cc(C)n(Cc2ccccc2F)c(=O)c1C#N | 4.8% |
| Nc1ccc2nc(-c3ccccn3)[nH]c2c1 | 18.5% |
| COc1cc(NC(=O)c2cccs2)c(C(=O)OCC(=O)NCc2ccccc2)cc1OC | 9.6% |
| CCC1=Nc2cc(C(=O)NCCCOC)ccc2Sc2ccccc21 | 68.1% (active) |
| CCN(CC)c1ccc2cc(-c3nc4ccccc4n3C)c(=O)oc2c1 | 62% (active) |
| O=C(NCc1ccc2c(c1)OCO2)c1nn(-c2ccccc2)c(=O)c2ccccc12 | -4.7% |
| COc1ccccc1N1CCN(C(=O)c2ccc(Cl)c(S(=O)(=O)NCc3ccco3)c2)CC1 | 56.3% (active) |

| SMILES | cytotoxicity |
| --- | --- |
| COc1ccccc1NC(=O)c1oc2ccccc2c1NC(=O)c1ccco1 | 0.3% |
| O=C(Nc1cccc(NC(=O)c2cccnc2Cl)c1)c1ccco1 | -4% |
| O=C(Nc1ccccc1)N1CCCC2CCCCC21 (centres undefined) | 6.5% |
| CCOC(=O)CCP(=O)(O)C(C)(O)c1ccccc1 (centres undefined) | -7.3% |
| Cc1ccnc(NC(=O)c2cc(-n3cnnc3)ccc2Cl)c1 | 12.1% |
| COc1cccc(NC(=O)Nc2ccc3c(c2)N(C)C(=O)CS3)c1 | 6% |
| CN(C)S(=O)(=O)c1ccc(S(=O)(=O)N(Cc2ccco2)Cc2ccccc2Cl)cc1 | -1.9% |
| Cc1ccc(NC(=O)CN(C)c2ccc(S(=O)(=O)N3CCN(C)CC3)cn2)cc1 | -4.8% |
| CSc1nc(-c2ccc(Cl)cc2)nn1S(=O)(=O)c1ccc(Cl)cc1 | -13% |
| Fc1ccc(-c2cc3nc4c(c(N5CCOCC5)n3n2)CCCC4)cc1 | -15.8% |
| CC(C)Cn1c(=O)c2c(c3ccccc31)OC(C)C(=O)N2 (centres undefined) | -0.6% |
| Cn1c(SCC(=O)N2CCCc3ccccc32)nnc1-c1c[nH]c2ccccc12 | 2.9% |
| CCCCS(=O)(=O)/C=C\C1C2C=CC(C2)C1S(=O)(=O)CCCC (centres undefined) | -14.4% |
| Cc1ccc(NC(=O)CN2CC(C)SC2=NC2CCCCC2)cc1 (centres undefined) | 87% (active) |
| COc1ccccc1NS(=O)(=O)c1ccc(Cl)cc1 | 11.9% |
| O=C(C1CC1)N1CCN=C1SCc1ccccc1 | -4.5% |
| Cc1nnc(Sc2nc(Sc3nnc(C)s3)nc(N3CCN(C)CC3)n2)s1 | 59.7% (active) |
| COc1ccc(-c2cc(C(F)(F)F)nc(S(C)(=O)=O)n2)cc1OC | 10.4% |
| COC(=O)c1c(C)oc2c1cc(NS(=O)(=O)c1cccs1)c1ccccc12 | 0.6% |
| Nc1ccc2c(c1)C(=O)C(=O)c1ccccc1-2 | 92.7% (active) |
